# Test results: PubChem BioAssay (EPA / NIEHS)
# Inconclusive results are not listed. More than one record can exist for a structure, and the calls need not agree. The source made the active and inactive calls. The calls were made as follows, unless noted: active = hit-call score of the fitted dose curve at least 0.9, where 1 is the maximum; inactive = score below 0.9.
# Experiments:
# [1] = CCTE_Deisenroth_5AR_NBTE_donor: CCTE's 5alpha-reductase NanoBRET Target Engagement Assay […], Deisenroth Lab (AID 2284319); conditions: actives raise or lower the signal
# Procedure, shortened: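 SRD5A2-NanoLuc, HEK293T, 20 h expression. Chemical 10 nM - 29.9 uM, 8 conc, duplicate; 3 h preincubation + 2 h testosterone tracer. Nano-Glo substrate plus extracellular NanoLuc inhibitor; donor lum 460 nm. DMSO baseline, bidirectional fit.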
# [2] = tested on: SRD5A2 (gene 6716); assay: CCTE_Deisenroth_5AR_NBTE_ratio: CCTE's 5alpha-reductase NanoBRET Target Engagement Assay - Ratio, Deisenroth Lab (AID 2284322); conditions: actives raise or lower the signal
# Procedure, shortened: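 Reverse-transfect HEK293T with pNLF1-C-SRD5A2, express 20 h. Pre-incubate cells with chemical 3 h (8-point series, 10 nM - 29.9 uM, duplicate). Add testosterone tracer, 2 h more. Add substrate/inhibitor, read donor and acceptor emission.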
# [3] = biological target: human Phosphoinositide 3-kinase alpha (PI3Ka), PIK3CA (gene 5290) (UniProt P42336); assay: NVS_ENZ_hPI3Ka: NovaScreen (NVS) Enzymatic Assay for human Phosphoinositide 3-kinase alpha (PI3Ka) (AID 2283196; active = hit-call score of the fitted dose curve at least 0.9, where 1 is the maximum)
# Chain of human Phosphoinositide 3-kinase alpha (PI3Ka), PIK3CA (gene 5290) (P42336 whole entry, looked up): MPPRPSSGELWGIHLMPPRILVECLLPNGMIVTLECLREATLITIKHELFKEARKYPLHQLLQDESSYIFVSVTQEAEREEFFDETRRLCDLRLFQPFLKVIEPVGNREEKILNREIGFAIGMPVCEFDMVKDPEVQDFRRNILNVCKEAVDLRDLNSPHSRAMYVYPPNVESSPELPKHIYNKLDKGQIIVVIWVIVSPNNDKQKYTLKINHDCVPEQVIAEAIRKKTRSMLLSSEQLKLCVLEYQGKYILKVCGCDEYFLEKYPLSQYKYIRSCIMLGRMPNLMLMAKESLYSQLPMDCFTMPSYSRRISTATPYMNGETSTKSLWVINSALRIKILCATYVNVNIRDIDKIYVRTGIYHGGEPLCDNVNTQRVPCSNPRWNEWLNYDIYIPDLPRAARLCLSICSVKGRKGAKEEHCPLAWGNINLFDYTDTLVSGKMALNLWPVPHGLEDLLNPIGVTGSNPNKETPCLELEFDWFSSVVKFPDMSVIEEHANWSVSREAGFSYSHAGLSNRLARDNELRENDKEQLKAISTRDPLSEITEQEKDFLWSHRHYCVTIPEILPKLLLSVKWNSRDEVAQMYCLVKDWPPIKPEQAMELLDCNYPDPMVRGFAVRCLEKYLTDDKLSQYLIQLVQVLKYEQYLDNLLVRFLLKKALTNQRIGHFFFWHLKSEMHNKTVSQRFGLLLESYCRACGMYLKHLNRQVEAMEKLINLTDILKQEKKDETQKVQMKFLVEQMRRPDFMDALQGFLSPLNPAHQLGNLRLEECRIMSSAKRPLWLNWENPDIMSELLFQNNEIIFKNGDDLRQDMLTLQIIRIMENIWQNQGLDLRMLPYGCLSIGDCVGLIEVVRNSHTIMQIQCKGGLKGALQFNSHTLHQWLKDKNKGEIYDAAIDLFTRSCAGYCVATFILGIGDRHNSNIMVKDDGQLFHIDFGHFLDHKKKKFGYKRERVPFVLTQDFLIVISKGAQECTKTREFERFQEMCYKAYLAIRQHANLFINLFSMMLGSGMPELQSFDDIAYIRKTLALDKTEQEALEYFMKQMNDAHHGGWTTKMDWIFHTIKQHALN
# Procedure, shortened: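 Chemicals were first screened at 25 uM in duplicate, then hits were run as concentration series up to 50 uM. Enzyme activity was measured by fluorescence after mobility-shift separation, with loss of signal relative to DMSO taken as activity.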
# [4] = CCTE_Shafer_MEA_acute_spike_number: CCTE's Neural Acute Assay for Total Number of Spikes, Shafer Lab (AID 2284008);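 as to AC50: curve fitted for decrease in spike count so AC50 reflects inhibitors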
# Procedure, shortened: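 Using an adaptive detector set to 8x rms noise, spikes were counted in 40-min windows before and after compound addition (0.03-40 uM) to rat cortical networks at 37 C; the well-level change from baseline was analysed relative to DMSO.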
# [5] = CCTE_Shafer_MEA_acute_firing_rate_mean: CCTE's Neural Acute Assay for Mean Firing Rate, Shafer Lab (AID 2284009);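 also: analyzed for loss of signal so actives lower firing rate relative to DMSO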
# Procedure, shortened: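 Rat primary cortical neurons on 48-well MEA plates, dosed at 0.03-40 uM on DIV 13 or 15; 40 min spontaneous activity recorded at 37 C before and after compound. Spike rate per electrode averaged per well, expressed as percent change from baseline.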
# [6] = CCTE_Shafer_MEA_acute_burst_number: CCTE's Neural Acute Assay for Single-Electrode Bursts, Shafer Lab (AID 2284013)
# Procedure, shortened: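 Primary rat cortical neurons on 16-electrode MEA wells, treated on DIV 13 or 15 with compound at 0.03-40 uM. Single-electrode burst count from 40-min recordings at 37 C before and after exposure; percent change from baseline per well, DMSO negative control.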
# [7] = CCTE_Shafer_MEA_acute_burst_duration_mean: CCTE's Neural Acute Assay for Mean Burst Duration, Shafer Lab (AID 2284014);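 also: hits are decreases in mean burst duration relative to DMSO controls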
# Procedure, shortened: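 Rat primary cortical neurons on 48-well MEA, treated at DIV 13 or 15 with 0.03-40 uM in at least 3 wells. Value is percent change in mean burst duration, comparing 40 min recordings at 37 C before and during exposure.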
# [8] = CCTE_Shafer_MEA_acute_per_burst_spike_number_mean: CCTE's Neural Acute Assay for Average Number of Spikes Per Burst, Shafer Lab (AID 2284015);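 also: hits are decreases in mean spikes per burst versus baseline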
# Procedure, shortened: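 Read-out: percent change in mean spikes per burst, each well's post-exposure 40-min recording versus its own 40-min baseline. Rat cortical cultures, DIV 13 or 15, compounds 0.03-40 uM; DMSO is negative control, loss-of-signal fitting.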
# [9] = CCTE_Shafer_MEA_acute_per_network_burst_spike_number_mean: CCTE's Neural Acute Assay for Average Number of Spikes in a Network Burst, Shafer Lab (AID 2284019);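 as to AC50: curve fitted for loss of signal so actives reduce spikes per network burst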
# Procedure, shortened: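 Rat primary cortical neurons on 48-well MEA at DIV 13 or 15, 37 C; compounds 0.03-40 uM, at least three wells each. 40-min baseline then 40-min exposure recording; percent change in mean spikes per network burst.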
# [10] = CCTE_Shafer_MEA_acute_per_network_burst_spike_number_std: CCTE's Neural Acute Assay for Standard Deviation of Number of Spikes in a Network Burst, Shafer Lab (AID 2284020);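 also: fitted for decrease in spike-number SD versus DMSO so actives lower it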
# Procedure, shortened: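 Rat primary cortical neurons on 48-well MEA (16 electrodes/well), treated DIV 13 or 15 at 0.03-40 uM, ≥3 wells per compound. 40 min recordings at 37 C before and after dosing; value is percent change in network-burst spike-number SD, negative direction vs DMSO.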
# [11] = CCTE_Shafer_MEA_acute_network_burst_percentage: CCTE's Neural Acute Assay for Percentage of Network Bursts, Shafer Lab (AID 2284022);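 also: curves fitted for loss so actives lower network burst percentage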
# Procedure, shortened: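 On DIV 13 or 15, at least three wells of rat cortical neurons per compound are dosed at 0.03-40 uM. Spontaneous firing is detected at 8x rms noise for 40 min before and after dosing at 37 C. The percent change in network-burst spike share is reported.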
# [12] = biological target: Androgen Receptor/SRC-1 Co-activator, AR (gene 367) (UniProt P10275); assay: OT_AR_ARSRC1_0960: Odyssey Thera (OT) 16-hour HEK293T Protein-Complementation Assay for Androgen Receptor/SRC-1 Co-activator (AID 2283353; active = hit-call score of the fitted dose curve at least 0.9, where 1 is the maximum;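 also: actives raise the signal above DMSO so potency reflects increased AR and SRC-1 complex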)
# Chain of Androgen Receptor/SRC-1 Co-activator, AR (gene 367) (P10275 whole entry, looked up, the tested form may be a part): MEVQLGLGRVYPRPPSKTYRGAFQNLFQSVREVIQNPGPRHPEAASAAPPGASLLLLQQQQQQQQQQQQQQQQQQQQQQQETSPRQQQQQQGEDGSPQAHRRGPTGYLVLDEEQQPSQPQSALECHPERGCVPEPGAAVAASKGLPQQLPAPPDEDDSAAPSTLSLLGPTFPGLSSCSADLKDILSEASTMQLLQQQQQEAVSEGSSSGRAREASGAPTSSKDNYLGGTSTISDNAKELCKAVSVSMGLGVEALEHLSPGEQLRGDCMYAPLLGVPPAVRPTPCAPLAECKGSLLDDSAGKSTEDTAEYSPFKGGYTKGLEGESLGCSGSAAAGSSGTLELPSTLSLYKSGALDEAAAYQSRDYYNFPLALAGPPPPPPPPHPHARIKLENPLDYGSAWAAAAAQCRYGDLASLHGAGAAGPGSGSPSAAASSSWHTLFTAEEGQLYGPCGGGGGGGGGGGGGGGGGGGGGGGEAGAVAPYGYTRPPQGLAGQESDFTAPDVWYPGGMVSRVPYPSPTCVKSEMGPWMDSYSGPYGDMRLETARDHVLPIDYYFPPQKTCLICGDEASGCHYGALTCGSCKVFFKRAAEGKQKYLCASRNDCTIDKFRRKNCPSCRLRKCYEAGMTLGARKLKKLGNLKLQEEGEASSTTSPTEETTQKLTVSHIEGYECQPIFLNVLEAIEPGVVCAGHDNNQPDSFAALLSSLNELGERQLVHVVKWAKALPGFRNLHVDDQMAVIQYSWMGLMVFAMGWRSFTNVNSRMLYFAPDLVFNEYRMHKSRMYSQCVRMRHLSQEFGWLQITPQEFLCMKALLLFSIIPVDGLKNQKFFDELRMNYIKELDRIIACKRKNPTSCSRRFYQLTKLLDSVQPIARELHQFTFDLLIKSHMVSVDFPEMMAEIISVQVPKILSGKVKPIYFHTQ
# Procedure, shortened: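 Interaction of AR with SRC-1 was followed by YFP fragment complementation in HEK293T cells after 16 h of dosing. Gain of nuclear-over-cytoplasmic 488 nm fluorescence against DMSO controls defined activity.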
# [13] = biological target: Androgen Receptor/SRC-1 Co-activator, AR (gene 367) (UniProt P10275); assay: OT_AR_ARSRC1_0480: Odyssey Thera (OT) 8-hour HEK293T Protein-Complementation Assay for Androgen Receptor/SRC-1 Co-activator (AID 2283354; active = hit-call score of the fitted dose curve at least 0.9, where 1 is the maximum;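 also: hits raise the complementation signal above DMSO so AC50 marks enhancers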)
# Procedure, shortened: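 HEK293T cells stably expressing AR and SRC-1 fused to Venus YFP fragments, imaged 8 h after dosing. Complementation fluorescence scored as nuclear/cytoplasmic ratio at 488 nm in at least 400 cells per image; gain fitted versus DMSO.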
# [14] = biological target: Agonist Androgen Response Element (ARE), AR (gene 367) (UniProt P10275); assay: OT_AR_ARELUC_AG_1440: Odyssey Thera (OT) 24-hour CHO-K1 Luciferase Assay for Agonist Androgen Response Element (ARE) (AID 2283379; active = hit-call score of the fitted dose curve at least 0.9, where 1 is the maximum)
# Chain of Agonist Androgen Response Element (ARE), AR (gene 367) (P10275 whole entry, looked up): as the sequence (P10275 whole entry, looked up, the tested form may be a part) above
# Procedure, shortened: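 CHO-K1 cells carrying an ARE-driven luciferase reporter were exposed to compounds for 24 h. Luminescence was then read after adding a D-luciferin/ATP mix, and activity was scored as a gain in signal over DMSO vehicle.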
# [15] = biological target: AR (gene 367) (UniProt P10275); assay: ACEA_AR_antagonist_80hr: ACEA Biosciences xCELLigence Real-Time Cell Analysis on Androgen Receptor Antagonism for Proliferation (AID 2283787; active = hit-call score of the fitted dose curve at least 0.9, where 1 is the maximum;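 also: 22Rv1 human prostate cancer cells with growth followed by electrical impedance; hits lower the impedance growth signal relative to DMSO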)
# Chain of AR (gene 367) (P10275 whole entry, looked up): as the sequence (P10275 whole entry, looked up, the tested form may be a part) above
# Procedure, shortened: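 22Rv1 cells in assay medium, growth tracked by electrical impedance; compounds eight-point 1:4 dilutions from 100 uM final, duplicate plates. Endpoint at 80 h; loss of signal versus DMSO.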
# [16] = biological target: Ratio of Nucleoli Translocation and Cytoplasm, AR (gene 367) (UniProt P10275); assay: UPITT_HCI_U2OS_AR_TIF2_Nucleoli_Cytoplasm_Ratio_Antagonist: University of Pittsburgh U2OS Androgen Receptor-Transcriptional Intermediary Factor 2 (AR-TIF2) Antagonism High Content Imaging Assay for Ratio of Nucleoli Translocation and Cytoplasm (AID 2283999; active = hit-call score of the fitted dose curve at least 0.9, where 1 is the maximum;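 also: antagonists lower the DHT-driven ratio of nucleolar to cytoplasmic red signal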)
# Chain of Ratio of Nucleoli Translocation and Cytoplasm, AR (gene 367) (P10275 whole entry, looked up): as the sequence (P10275 whole entry, looked up, the tested form may be a part) above
# Procedure, shortened: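 High-content imaging quantifies the red nucleolar:cytoplasmic fluorescence ratio in U2OS cells with AR-RFP and TIF2-GFP. Final concentrations are 20 uM (screen) or 0.195–50 uM (dose response), analysed against DHT as baseline.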
# [17] = biological target: human Matrix Metalloproteinase-9 (MMP9), MMP9 (gene 4318) (UniProt P14780); assay: NVS_ENZ_hMMP9: NovaScreen (NVS) Enzymatic Assay for human Matrix Metalloproteinase-9 (MMP9) (AID 2283190; active = hit-call score of the fitted dose curve at least 0.9, where 1 is the maximum;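 also: cell-free recombinant MMP9 protease activity read by fluorescent substrate signal; active means inhibition seen as loss of fluorescence signal versus DMSO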)
# Chain of human Matrix Metalloproteinase-9 (MMP9), MMP9 (gene 4318) (P14780 whole entry, looked up): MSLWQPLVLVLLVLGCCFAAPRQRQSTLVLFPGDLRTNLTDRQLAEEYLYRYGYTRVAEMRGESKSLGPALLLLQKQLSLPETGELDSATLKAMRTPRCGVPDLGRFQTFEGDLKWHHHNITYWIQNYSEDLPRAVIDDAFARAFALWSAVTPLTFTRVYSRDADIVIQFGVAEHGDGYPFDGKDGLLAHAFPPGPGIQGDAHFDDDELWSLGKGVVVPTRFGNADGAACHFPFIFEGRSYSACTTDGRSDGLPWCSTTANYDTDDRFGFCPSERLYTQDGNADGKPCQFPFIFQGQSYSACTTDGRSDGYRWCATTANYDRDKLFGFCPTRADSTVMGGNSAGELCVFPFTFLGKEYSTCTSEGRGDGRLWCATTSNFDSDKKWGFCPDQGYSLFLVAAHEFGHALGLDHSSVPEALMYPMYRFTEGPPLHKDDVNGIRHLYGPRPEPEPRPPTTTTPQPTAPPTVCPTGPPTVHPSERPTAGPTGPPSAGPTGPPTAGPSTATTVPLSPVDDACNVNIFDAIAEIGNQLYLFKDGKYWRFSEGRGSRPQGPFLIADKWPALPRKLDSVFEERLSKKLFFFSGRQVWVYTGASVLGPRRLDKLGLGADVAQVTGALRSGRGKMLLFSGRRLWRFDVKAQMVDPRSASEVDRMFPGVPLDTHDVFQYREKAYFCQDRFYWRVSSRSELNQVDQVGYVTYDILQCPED
# Procedure, shortened: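 Inhibition was scored as loss of fluorescence signal against DMSO controls. The recombinant protease was exposed to chemicals for 1 hour before reading; initial testing used 25 uM in duplicate.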
# [18] = biological target: human Dopamine Transporter (DAT), SLC6A3 (gene 6531) (UniProt Q01959); assay: NVS_TR_hDAT: NovaScreen (NVS) Transporter Assay for human Dopamine Transporter (DAT) (AID 2283374; active = hit-call score of the fitted dose curve at least 0.9, where 1 is the maximum;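 also: activity means loss of bound radioligand signal relative to DMSO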)
# Chain of human Dopamine Transporter (DAT), SLC6A3 (gene 6531) (Q01959 whole entry, looked up): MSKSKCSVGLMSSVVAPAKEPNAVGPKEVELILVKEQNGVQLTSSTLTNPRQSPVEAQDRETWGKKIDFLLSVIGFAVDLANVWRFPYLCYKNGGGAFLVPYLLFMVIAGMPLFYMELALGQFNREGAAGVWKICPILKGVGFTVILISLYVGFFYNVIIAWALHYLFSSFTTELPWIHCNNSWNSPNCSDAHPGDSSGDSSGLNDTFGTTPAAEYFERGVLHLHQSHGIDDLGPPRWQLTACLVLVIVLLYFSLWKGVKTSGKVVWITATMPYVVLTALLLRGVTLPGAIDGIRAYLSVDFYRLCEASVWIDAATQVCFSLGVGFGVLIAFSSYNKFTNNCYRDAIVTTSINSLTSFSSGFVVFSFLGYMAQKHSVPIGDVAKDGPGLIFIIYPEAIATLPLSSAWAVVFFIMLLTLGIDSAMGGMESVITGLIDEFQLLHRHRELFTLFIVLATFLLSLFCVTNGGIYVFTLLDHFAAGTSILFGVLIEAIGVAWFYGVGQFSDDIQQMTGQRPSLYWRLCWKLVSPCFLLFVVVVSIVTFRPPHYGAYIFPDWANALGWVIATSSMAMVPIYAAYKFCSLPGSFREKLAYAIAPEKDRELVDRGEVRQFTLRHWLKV
# Procedure, shortened: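 Cell-free radioligand displacement binding at human DAT, 1 h after dosing, with filtration and scintillation counting. Primary screen in duplicate at 25 uM, actives then in concentration series. Loss of bound signal versus DMSO scored.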
# [19] = biological target: bovine Estrogen Receptor (ER), ESR1 (gene 407238) (UniProt P49884); assay: NVS_NR_bER: NovaScreen (NVS) Nuclear Receptor Binding Assay for bovine Estrogen Receptor (ER) (AID 2283345; active = hit-call score of the fitted dose curve at least 0.9, where 1 is the maximum;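 also: actives lower the bound radioligand count which means they displace the ER ligand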)
# Chain of bovine Estrogen Receptor (ER), ESR1 (gene 407238) (P49884 whole entry, looked up): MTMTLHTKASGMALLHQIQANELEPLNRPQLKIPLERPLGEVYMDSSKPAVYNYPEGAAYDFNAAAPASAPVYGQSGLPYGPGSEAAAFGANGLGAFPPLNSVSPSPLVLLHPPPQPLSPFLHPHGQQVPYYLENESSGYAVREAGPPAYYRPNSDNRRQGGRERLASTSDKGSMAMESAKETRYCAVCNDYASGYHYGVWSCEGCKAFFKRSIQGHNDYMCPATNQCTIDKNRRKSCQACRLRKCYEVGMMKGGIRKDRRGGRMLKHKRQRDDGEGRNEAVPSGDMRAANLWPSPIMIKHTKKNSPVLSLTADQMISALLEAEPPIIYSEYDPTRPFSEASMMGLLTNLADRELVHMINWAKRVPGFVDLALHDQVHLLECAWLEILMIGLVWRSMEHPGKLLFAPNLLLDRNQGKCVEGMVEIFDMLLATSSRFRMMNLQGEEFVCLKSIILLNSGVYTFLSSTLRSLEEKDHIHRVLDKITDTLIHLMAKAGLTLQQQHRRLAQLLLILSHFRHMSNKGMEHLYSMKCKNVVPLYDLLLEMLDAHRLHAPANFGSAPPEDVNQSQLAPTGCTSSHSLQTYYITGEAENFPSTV
# Procedure, shortened: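 Scintillation counting of displaced radioligand gave the readout; bovine uterine membrane extract supplied the receptor. Measured 18 h post-dose, normalized to DMSO baseline. Single 25 uM duplicate screen preceded concentration-response follow-up.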
compound,measurement,setting,value
C=CC(=O)OCC(CC)CCCC (centres undefined),outcome,[1],inactive
same,outcome,[2],inactive
Cc1ccccc1CCl,outcome,[3],inactive
O=[N+]([O-])O,AC50,[4],0.0886 µM (active)
same,outcome,[4],inactive
same,AC50,[5],0.0885 µM (active)
same,outcome,[5],inactive
same,AC50,[6],0.189 µM (active)
same,outcome,[6],inactive
same,outcome,[7],inactive
same,outcome,[8],inactive
same,AC50,[9],0.003 µM (active)
same,outcome,[9],inactive
same,AC50,[10],0.003 µM (active)
same,outcome,[10],inactive
same,AC50,[11],0.0386 µM (active)
same,outcome,[11],inactive
CN(C)N,outcome,[12],inactive
same,outcome,[13],inactive
same,outcome,[14],inactive
same,outcome,[15],inactive
same,outcome,[16],inactive
N#Cc1cccc(C#N)c1,AC50,[17],7.24 µM (active)
CCOP(=O)(OCC)OCC,AC50,[17],5.9 µM (active)
Cc1ccc(OP(=O)(Oc2ccc(C)cc2)Oc2ccc(C)cc2)cc1 (tested in a mixture with another compound),AC50,[4],4.2 µM (active)
same,AC50,[5],4.2 µM (active)
same,AC50,[6],3.7 µM (active)
same,outcome,[7],inactive
same,AC50,[8],3.99 µM (active)
same,AC50,[9],3.4 µM (active)
same,AC50,[10],3.32 µM (active)
same,AC50,[11],7.23 µM (active)
Oc1cc(Cl)ccc1Cl,outcome,[1],inactive
same,outcome,[2],inactive
Nc1ccc(-c2ccc(N)c(N)c2)cc1N,outcome,[3],inactive
COC(C)(C)CCC[C@H](C)C/C=C/C(C)=C/C(=O)OC(C)C,outcome,[3],inactive
ClCC(Cl)Cl,outcome,[3],inactive
C[C@]12CC[C@H](O)C[C@H]1CC[C@@H]1[C@@H]2C[C@@H](O)[C@]2(C)[C@@H](C3=CC(=O)OC3)CC[C@]12O,AC50,[18],40.9 µM (active)
CC(C)CCCCCCCOC(=O)c1ccccc1C(=O)OCCCCCCCC(C)C,AC50,[17],10.9 µM (active)
COc1ccc(CO)cc1,outcome,[4],inactive
same,outcome,[5],inactive
same,outcome,[6],inactive
same,outcome,[7],inactive
same,AC50,[8],3.71 µM (active)
same,AC50,[9],25.4 µM (active)
same,outcome,[10],inactive
same,outcome,[11],inactive
C[N+](=O)[O-],AC50,[17],1.45 µM (active)
Cc1ccc(C)c2ccccc12,outcome,[12],inactive
same,outcome,[13],inactive
same,outcome,[14],inactive
same,outcome,[16],inactive
CC(C)(C)C(O)C(Oc1ccc(-c2ccccc2)cc1)n1cncn1 (centres undefined),AC50,[18],13.4 µM (active)
C[C@]12CCC(=O)C(O)=C1CC[C@@H]1[C@@H]2CC[C@]2(C)C(=O)CC[C@@H]12,outcome,[19],inactive
